# Screening data deposited in PubChem BioAssay by National Center for Advancing Translational Sciences (NCATS).
# Many of the other results were omitted from the sample, so hits are more common in it than they were.
# CHX counter: affects cycloheximide protein synthesis inhibition readout, counter-screen; cell reporter, cycloheximide protein synthesis inhibition counterscreen; max response, %; 12% of 300,000 active; AID 2314; in the data active means max response mostly above about 13%, no sharp cut-off; inactive means mostly below about 14%; further: read at 38.3 µM for the half of the compounds with a filed dose
# Shiga inhibitor: blocks Shiga toxin action in Vero cells; AID 2315; Vero cells, Shiga toxin protein synthesis inhibition reporter; 9.2% of 290,000 active; inhibition, % at 38.7 µM; in the data active means inhibition mostly above about 28%, no sharp cut-off; inactive means mostly below about 43%
# LASV entry inh: blocks Lassa virus binding to or entry into cells | Lassa virus pseudotype entry inhibition, cell reporter | Potency, µM (doses to about 37.9 µM), usual class: inhibitors | 1.2% of 300,000 active | AID 540256; calls by dose curve; tested in HEK293 cells; further: nearly all actives have a fitted effect of over 50% in size
# VACV Venus inh: vaccinia inhibition (Venus reporter) | 0.46% of 330,000 active | Vaccinia virus Venus reporter expression, fluorescence | Potency, µM (doses to about 36.5 µM), most hits filed as inhibitors | AID 720580; calls by dose curve; tested in A549 cells; further: nearly all actives have a fitted effect of over 30% in size
# VACV mCherry inh: vaccinia inhibition (mCherry reporter); 0.63% of 310,000 active; Potency, µM (series often up to 36.5 µM), actives largely listed as inhibitors; Vaccinia virus mCherry reporter infection, fluorescence; AID 720579; calls by dose curve; tested in A549 cells; further: nearly all actives have a fitted effect of over 35% in size
# Marburg entry inh: Marburg virus entry inhibition; Marburg virus pseudotyped entry inhibition, cell reporter; Potency, µM (series often up to 37.8 µM), actives largely listed as inhibitors; 1.8% of 300,000 active; calls by dose curve; tested in HEK293 cells
# A number is an active result; - = inactive; ? = inconclusive; . = no result given.
SMILES,CHX counter,Shiga inhibitor,LASV entry inh,VACV Venus inh,VACV mCherry inh,Marburg entry inh
Nc1ccc(Br)c[n+]1Cc1cccc2cccnc12,-,-,-,-,-,10µM
O=C(CNC(=S)NC(=O)c1ccc(F)cc1)c1ccccc1,-,-,-,-,-,-
CCn1c(P(C)(=O)O)nc2ccccc21,-,-,-,-,-,-
Cc1c(C(=O)NCCn2ccc3ccccc32)cccc1[N+](=O)[O-],-,-,.,-,-,.
C/C(=N\NC(=O)c1ccc(F)cc1)c1ccc(N2CCOCC2)cc1,21.2,74.4,-,-,-,?
CC(=O)Nc1ccc(/C=N/N2CCCCC2)cc1,44.4,116.3,-,-,-,-
CCOC(=O)c1c(Nc2cccc(O)c2)nnc(-c2ccccc2)c1-c1ccccc1,.,.,?,-,-,-
CCN(CC)CCCNc1ncnc2c1cnn2-c1ccc(C)c(C)c1,.,.,?,-,-,.
O=P(Cc1cc(Br)cc(Br)c1OCCO)(c1ccccc1)c1ccccc1,-,-,?,-,-,?
Cc1c(O)ccc2c(CN3CCN(C/C=C/c4ccccc4)CC3)cc(=O)oc12,-,-,?,-,-,8.91µM
COC(=O)c1ccc(CSc2nc3ccccc3o2)cc1,29.6,55.0,?,.,.,?
Cc1ccccc1NC(=O)c1c(C)nn(-c2ccccc2)c1Cl,38,69,-,-,-,?
Cc1c(/N=C(\[O-])Nc2ccc(Br)cc2)sn[n+]1C,47,95,.,.,.,.
COc1ccc(C)cc1NC(=O)Nc1ccccc1OCc1cc(=O)n2ccccc2n1,.,.,-,-,-,.
CC1CCCCN1Cc1c(O)ccc2c(=O)c(-c3nc4ccccc4s3)c(N)oc12 (configuration not stated),40.2,63.1,?,-,-,2.51µM
CCC(=O)Nc1ccc2nc(SCC(=O)N3CCOCC3)sc2c1,-,-,-,-,-,-
O=C1Nc2ccccc2C1=Nc1cccc([N+](=O)[O-])c1,-,27,.,-,-,.
OC[C@@H]1CN(Cc2ccc(-c3ccccc3)cc2)C[C@H](n2cnc3c(NCc4ccc(F)cc4)ncnc32)O1,.,.,.,?,-,.
CCN(CC)S(=O)(=O)c1cccc(-c2nnc(SCCCC(=O)c3ccccc3)o2)c1,-,-,?,.,.,?
Cc1csc(NC(=O)c2cccnc2)n1,-,-,.,.,.,.
COc1ccc(-c2nc3ccccc3s2)cc1NC(=O)c1cc2ccccc2o1,.,.,?,-,-,-
NS(=O)(=O)c1ccc2nc(NC(=O)c3ccc(Br)o3)sc2c1,23.8,49.9,-,.,.,-
Fc1ccc(-n2nnc(-c3cccnc3Cl)n2)cc1,54.1,88.8,.,-,-,.
Cc1csc(NC(=O)CN2C(=O)c3ccccc3C2=O)c1C(N)=O,-,-,.,.,.,.
CCc1ccc(CNc2ccc3c(c2)ncn3C(C)(C)C)cc1,39.5,93.6,1.78µM,-,-,10µM
SMILES,CHX counter,Shiga inhibitor,LASV entry inh,VACV Venus inh,VACV mCherry inh,Marburg entry inh
CC(O)[C@@H](O)[C@H]1CNc2nc(N)[nH]c(=O)c2N1 (some centres not stated),.,.,.,.,.,-
O=C(O)c1ccc(COc2ccc3c4c(c(=O)oc3c2)CCC4)o1,-,-,?,-,-,?
C/C(=C\C(=S)Nc1ccccc1)Nc1ccc2ccccc2c1,74.5,143.1,-,-,-,-
O=C(COc1cccc2ccccc12)Nc1nc2ccccc2[nH]1,-,-,-,-,.,-
COc1ccc(C)cc1NC(=O)c1cc2c(s1)-c1ccccc1SC2,.,.,-,-,-,-
COc1cc(OC)cc(C(=O)N[C@H](C(=O)Nc2nc3c(s2)CCCC3)C(C)C)c1,-,-,-,?,-,-
Cc1ccccc1NC(=O)c1nc(S(=O)(=O)Cc2ccccc2F)ncc1Cl,.,.,.,-,-,.
O=C(O)/C=C/C(=O)Nc1ccc(NC(=O)c2ccccc2)c(Cl)c1,-,-,?,-,-,?
COc1ccc(NC(=O)COc2ccc3c(c2)OCO3)cc1,-,-,-,-,-,-
CCN(CC)CCN1c2ccccc2Sc2ccccc21,-,-,?,-,-,?
CCOC(=O)c1nc(NCc2ccccc2)c2ccccc2n1,40,116,.,-,-,-
Cc1cc(C)n(-c2nc3c(c(=O)n(Cc4ccc(Cl)c(Cl)c4)c(=O)n3C)n2C)n1,.,.,.,.,.,-
O=[N+]([O-])c1ccc(CNc2ccc(F)cc2)s1,-,-,-,-,-,?
CCN(CC)CCN1c2ccccc2Sc2ccc3ccccc3c21,-,-,-,-,-,10µM
FC(F)(F)c1cccc(-c2nc3nc(Cl)c(Cl)nc3[nH]2)c1,50,102,.,?,?,.
COCC(=O)Nc1ccccc1C(=O)Nc1ccc(OC)cc1,22,51,-,.,.,-
O=C(Nc1ccc(C(=O)c2ccccc2)cc1)c1ccccc1,56,148,?,-,?,?
CC(C)OCCCn1c(-c2ccco2)nc2nc3ccccc3nc21,13,-,-,.,.,-
CCOC(=O)c1cccc(NC(=O)c2cc(S(=O)(=O)N3CCCC3)cn2C)c1,.,.,-,-,-,.
COCCNC(=O)c1cc2cc3ccc(OC)cc3nc2o1,42,-,.,.,.,.
O=C(CC(Nc1ccccc1)c1ccc(F)cc1)c1ccccc1 (configuration not stated),73,56,-,-,-,-
COc1ccc(NC(=O)CCCc2nnc3n(C(C)C)c(=O)c4sccc4n23)cc1Cl,.,.,-,-,-,.
COc1ccc(Cl)cc1NC(=O)CNc1ccccc1CN(C)C1CCCCC1,-,-,?,-,-,2.5µM
Cc1cc(C(=O)COc2ncnc3sccc23)c(C)n1C1CC1,48.8,92.4,-,-,-,-
Cc1cc(C)cc(NC(=O)/C(C#N)=C/c2cn(CC(=O)NCc3ccco3)c3ccccc23)c1,-,-,?,5.62µM,?,?
SMILES,CHX counter,Shiga inhibitor,LASV entry inh,VACV Venus inh,VACV mCherry inh,Marburg entry inh
COCCCN1C(=O)C(CC(=O)NCCc2ccccn2)CC(C(=O)N2CCOCC2)=C1C (configuration not stated),.,.,.,-,-,.
O=C(Cn1cc(S(=O)(=O)c2ccccc2)c(=O)c2cc3c(cc21)OCO3)Nc1ccccc1,.,.,-,-,-,-
COc1ccc(C(=O)C=Cc2ccc3c(c2)OCO3)cc1OC,.,.,.,-,-,.
NC(=O)c1nsc(C(=O)N(c2ccccc2)C(C(=O)NCc2ccc(F)cc2)c2ccc(O)cc2)c1N (configuration not stated),-,-,2.2µM,-,-,?
CCCC(=O)Nc1nc(C(=O)OCC)cs1,17.9,-,-,-,-,-
COC(=O)c1ccc(COc2ccc(F)cc2)o1,28,53,-,-,-,-
O=C(NC1CCCCC1)Oc1ccccc1,29.6,-,-,-,-,-
N#C/C(=C\c1cccs1)Sc1nc2ccccc2s1,31,44,-,-,-,?
NCCCC(=O)N1c2ccccc2Sc2ccc(Cl)cc21,-,-,0.708µM,-,-,?
Cc1ccc(CCNC(=O)C2CCN(S(=O)(=O)c3ccc4c(c3)NC(=O)CO4)CC2)cc1,-,-,.,.,.,.
COc1cc(/C=C/c2ccc(O)cc2)cc(OC)c1,55.8,83.6,.,-,-,.
